Source: PubChem BioAssay (NCATS)
Values without a mark were called inactive. Active and inactive are the calls of the source. The call rests on the fitted dose curve; in most records, active means well fitted cell-killing curve with a large enough effect; inconclusive means small, poorly fitted or top-dose-only effect, or effect the other way; inactive means flat fitted curve, though single readings scatter.

Assay: MultiTox-Fluor Cytotoxicity Assay - LYMP1-003 - Dead Cells (AID 961);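 further: 0% = DMSO and 100% = tetraoctylammonium bromide; nearly all actives have a fitted effect of over 70% in size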
Conditions: LYMP1-003 lymphoblastoid cells, dead-cell protease fluorescence; series mostly up to 92.2 µM; cytotoxicity (dead cells): at the top concentration
Text: NIH Chemical Genomics Center [NCGC]
NIH Molecular Libraries Screening Centers Network [MLSCN]
National Institutes of Environmental Health Sciences [NIEHS]
National Toxicology Program [NTP]
We have developed a 1536-well cell-based assay for quantitative high throughput screening (qHTS) against a number of cell lines to determine in vitro cytotoxicity of small molecules. This particular assay uses a human lymphoblastoid cell line (LYMP1-003) purchased from Coriell Institute.
NCGC Assay Protocol Summary:
The MultiTox-Fluor Cytotoxicity Assay (Promega) is a homogeneous method to simultaneously measure the relative number of live and dead cells in culture by detecting changes in cell membrane integrity. There are two fluorogenic peptide substrates in the assay reagent. Viable cells are determined when the cell-permeant substrate (GF-AFC) enters the cell and is cleaved by protease from live cells resulting in liberated fluorophore. This live-cell protease activity restricted to viable cells is proportional to cell number. The dead cells are determined by using fluorogenic cell-impermeant peptide substrate (bis-AAF-R110) which cleaved by dead cell proteases leaking from damaged cell membrane.
Using the MultiTox-Fluor Cytotoxicity Assay, the relative number of dead cells was measured in the lymphoblastoid cell line with complete culture medium following compound treatment for 16 hours. The assay was performed in opaque black Kalypsys 1536-well plates. In the screen, tetraoctylammonium bromide was used as positive control. Library compounds were measured for their ability to cause acute toxicity in the cell line, as reflected by an increase in dead cell protease activity, in a concentration-dependent manner. Data were normalized to the controls for basal activity (DMSO only) and 100% stimulation (15 uM tetraoctylammonium bromide). AC50 values were determined from concentration-response data modeled with the standard Hill equation.
qHTS protocol for MultiTox-Fluor Cytotoxicity assay
[Step] [Parameter] [Value] [Description]
1. Reagent; 5 uL; 2500 lymphoblastoid cells/well
2. Time; 5 hr; 37 C incubation
4. Controls; 23 nL; Tetraoctylammonium bromide 6.4pM to 92 uM
5. Time; 16 hr; 37 C incubation
6. Reagent; 5 uL; MuliTox-Fluor Assay reagent
7. Time; 60 min; Room Temperature
8. Detection; dead-cell fluorescence (Ex/Em=485/520); EnVision plate reader
Keywords: cytotoxicity, lymphoblastoid cell line, fluorescence, NTPHTS, NTPHTS_NCGC, NIEHS, EPA, DSSTox, MLSMR, MLSCN, NIH Roadmap, qHTS, NCGC

SMILES | cytotoxicity (dead cells) [%] | outcome
Cn1c(=O)c2c(ncn2C)n(C)c1=O | -2.75 | –
COc1ccc(CCN(C)CCCC(C#N)(c2ccc(OC)c(OC)c2)C(C)C)cc1OC (stereo not given) | 13.5 | –
CCC1(c2ccccc2)C(=O)NCNC1=O | -1.84 | –
CC(C)C(=O)Nc1ccc([N+](=O)[O-])c(C(F)(F)F)c1 | 17.1 | –
COc1ccc2c(c1)c(CC(=O)O)c(C)n2C(=O)c1ccc(Cl)cc1 | -2.79 | –
Nc1c2c(nc3ccccc13)CCCC2 | -7.2 | –
NS(=O)(=O)c1cc2c(cc1Cl)NCNS2(=O)=O | 10.7 | –
Cc1ccc(-c2cc(C(F)(F)F)nn2-c2ccc(S(N)(=O)=O)cc2)cc1 | -7.55 | –
CC(C)NCC(O)c1ccc(O)c(O)c1 (stereo not given) | -11.4 | –
O=c1c(-c2ccc(O)cc2)coc2cc(O)cc(O)c12 | 6.06 | –
Nc1ccn([C@H]2CC[C@@H](CO)O2)c(=O)n1 | -8.19 | –
Cn1c(=O)c2[nH]cnc2n(C)c1=O | -3.15 | –
Cc1cn([C@H]2C=C[C@@H](CO)O2)c(=O)[nH]c1=O | – | inactive
COc1ccc2[nH]cc(CCNC(C)=O)c2c1 | – | inactive
Clc1ccc(C(c2ccccc2Cl)C(Cl)Cl)cc1 (stereo not given) | 0.195 | –
O=c1[nH]cc(F)c(=O)[nH]1 | -3.64 | –
N[C@@H](Cc1c[nH]c2ccc(O)cc12)C(=O)O | -12.8 | –
NCCS(=O)(=O)O | -7.59 | –
Cc1cn([C@H]2C[C@H](N=[N+]=[N-])[C@@H](CO)O2)c(=O)[nH]c1=O | -0.465 | –
CC(COc1ccccc1)N(CCCl)Cc1ccccc1 (stereo not given) | 11 | –
